Results on nine compounds are retold here after PubChem BioAssay (Tox21).

For assay [1], the target named is Luciferin 4-monooxygenase (Photinus pyralis) (UniProt P08659). Put plainly: qHTS assay to identify small molecule inhibitors of firefly luciferase (AID 1224835). Note: series mostly up to about 120 µM; nearly all actives have a fitted effect of over 25% in size. Summed up:
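Inhibition of purified Photinus luciferase is measured by luminescence. Substrate levels (D-luciferin, ATP) sit at their KM values. Each compound is tested in a concentration series.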

A short description of assay [2]: qHTS assay to identify small molecule agonists of the constitutive androstane receptor (CAR) signaling pathway - cell viability counter screen (AID 1224836). Note: series mostly up to about 92 µM; nearly all actives have a fitted effect of over 45% in size. The gist of the method:
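Fluorescence from CellTiter-Fluor indicates live cells after 23 h exposure. The human hepatoma line expresses hCAR and a CYP2B6-2.2kb reporter. Incubation medium contains 0.75 uM PK11195 (final).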
For orientation: In qHTS, concentration-response curves come from the screen itself.

Assay [3] is described as follows: qHTS assay to identify small molecule antagonists of the constitutive androstane receptor (CAR) signaling pathway - cell viability counter screen (AID 1224837). Note: series mostly up to about 92 µM; nearly all actives have a fitted effect of over 45% in size. Summed up:
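Cytotoxicity counter-screen: CellTiter-Fluor fluorescence after 23 h compound exposure (15-point qHTS) in double-stable HepG2-CYP2B6-hCAR cells, with 50 nM CITCO added.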

The nature of assay [4]: qHTS assay to identify small molecule antagonists of the estrogen related receptor signaling pathway with the pleiotropic PPARgamma coactivator (PGC) from Tox21 10K library - cell viability counter screen (AID 1224840; active = well fitted cell-killing curve with a large enough effect in the repeat runs, not every such curve was filed as active; note: nearly all actives have a fitted effect of over 40% in size). Summed up:
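Counter-screen for cytotoxicity: after 17.5 h compound exposure at 37 C, CellTiter-Fluor reagent added to PGC/ERR cells for 30 min and fluorescence read. Cells were seeded at 2,000 per well 6 h before dosing.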

The nature of assay [5]: qHTS assay to identify small molecule agonists of the hypoxia (HIF-1) signaling pathway - cell viability counter screen (AID 1224844; calls by dose curve; note: nearly all actives have a fitted effect of over 50% in size). Summed up:
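Cytotoxicity measured by CellTiter-Glo ATP luminescence in the wells also read for beta-lactamase signal. Cells were HRE-bla ME-180 (2,000/well, 0.5% dialyzed FBS), exposed to compounds for 17 h at 37C.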

Assay [6] is described as follows: qHTS assay to identify small molecule agonists of H2AX (AID 1224845; active = well fitted activation curve with a large enough effect in the signal ratio in the repeat runs, not every such curve was filed as active; the % refers to the signal ratio). The gist of the method: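 Phospho-H2AX Ser139 measured by HTRF (ex 320 nm; em 665 and 620 nm) after 24 hr antibody incubation. Compounds, 15 concentrations, 0.76% DMSO, were applied to CHO-K1 cells for 3hr at 37C before lysis.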
The nature of assay [7]: qHTS RealTime-Glo MT Cell Viability Assay in HepG2 cells - 24 hour (AID 1224867). Note: nearly all actives have a fitted effect of over 50% in size. Summed up: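 qHTS, HepG2, 600 cells/well, RealTime-Glo (NanoLuc + prosubstrate) added with cells; 5 h preincubation; DMSO compound addition; 37 C; luminescence at 0/8/16/24/32/40 h.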
Assay [8] is described as follows: qHTS RealTime-Glo MT Cell Viability Assay in HEK293 cells - 32 hour (AID 1224868). Note: top concentration of the series differs between compounds; nearly all actives have a fitted effect of over 50% in size. The gist of the method:
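Assay medium contained NanoLuc luciferase plus cell-permeant prosubstrate, added with HEK293 cells at 600 cells/well. After 5 h at 37 C/5% CO2 compounds were added; plates stayed at 37 C for 40 h with serial luminescence reads.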

Assay [9] in a line: A CellTox Green Cytotoxicity Assay to monitor cytotoxicity in HEK293 cells - 0 hour (AID 1224869). Note: nearly all actives have a fitted effect of over 50% in size. Summed up: (§1)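 Fluorescence from a DNA-binding dye excluded by viable cells was measured repeatedly in the same HEK293 wells (600 cells/well) during continuous compound exposure at 37 C. Each assay gives one read point: 0, 8, 16, 24, 32 or 40 h.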
Assay [10] can be described thus: qHTS RealTime-Glo MT Cell Viability Assay in HepG2 cells - 40 hour (AID 1224870). Note: nearly all actives have a fitted effect of over 50% in size. Note: potency is the fitted concentration of half-maximal effect. Summed up:
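Real-time viability: cells seeded at 600 per well together with NanoLuc and cell-permeant prosubstrate, compounds added after 5 h incubation. Luminescence tracked at 0, 8, 16, 24, 32 and 40 h of exposure.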

The target in assay [11] is Thyrotropin receptor (Homo sapiens) (UniProt P16473). Put plainly: qHTS assay to identify small molecule agonists of the thyroid stimulating hormone receptor (TSHR) signaling pathway (AID 1224843; calls by dose curve; note: nearly all actives have a fitted effect of over 45% in size). Summed up:
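Agonist activity read as cAMP rise via d2/cryptate HTRF competition, 1 h room-temperature detection, in HEK293 cells expressing TSHR. Fifteen-point titrations, each run in triplicate, with a 30 min room-temperature incubation beforehand.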

A short description of assay [12]: qHTS assay to identify small molecule agonists of the hypoxia (HIF-1) signaling pathway (AID 1224846; active = well fitted activation curve with a large enough effect in the signal ratio in the repeat runs, not every such curve was filed as active; the % refers to the signal ratio). The gist of the method: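 Compounds added to ME-180 cells carrying hypoxia-response-element beta-lactamase reporter (0.5% dialyzed FBS, 5 h preplating), 17 h at 37C; agonist activity detected by CCF4-AM B/G FRET read-out.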
A short description of assay [13]: qHTS assay to identify small molecule agonists of H2AX - cell viability counter screen (AID 1224847; calls by dose curve; note: top concentration of the series differs between compounds; nearly all actives have a fitted effect of over 30% in size). The gist of the method: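 Viability of CHO-K1 (wild type) cells after 3 hr compound exposure was measured by CellTiter-Glo luminescence.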
Assay [14] is described as follows: A CellTox Green Cytotoxicity Assay to monitor cytotoxicity in HEK293 cells - 40 hour (AID 1224871). Note: nearly all actives have a fitted effect of over 45% in size. Summed up: as §1
A short description of assay [15]: qHTS assay to identify small molecule agonists of the estrogen related receptor signaling pathway with the pleiotropic PPARgamma coactivator (PGC) from Tox21 10K library (AID 1224842). Note: nearly all actives have a fitted effect of over 15% in size. The gist of the method:
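Luminescence from One-Glo (30 min, room temperature) measured after PGC/ERR cells had 18 h at 37 C with pinned compound (23 nL in DMSO). Cells had been seeded at 2,000 per well and pre-incubated 6 h.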

The nature of assay [16]: qHTS assay to identify small molecule antagonists of the estrogen related receptor (ERR) signaling pathway from Tox21 library (AID 1224848). Note: nearly all actives have a fitted effect of over 50% in size. Summed up: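 Luciferase luminescence (ONE-Glo, 30 min room temperature) was the read-out. Cells of the NTP-supplied ERR line, 2,000 per well, were given 6 h at 37 C before compound addition in DMSO and 18 h exposure at 37 C.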

Unmarked numbers belong to inactive results. Records with an inconclusive call do not appear. Activity calls are given as the source filed them. Unless noted, calls come from the whole dose curve; as a rule, active = well fitted curve in the direction sought with a large enough effect in the repeat runs; inconclusive = weak or mixed curves; inactive = no such curve, though single readings can be large; an effect the other way counts as inactive or inconclusive.
% is set by controls: 0 for no effect and ±100 for the full control effect.

Luciferin 4-monooxygenase (Photinus pyralis), sequence (P08659 whole entry, looked up): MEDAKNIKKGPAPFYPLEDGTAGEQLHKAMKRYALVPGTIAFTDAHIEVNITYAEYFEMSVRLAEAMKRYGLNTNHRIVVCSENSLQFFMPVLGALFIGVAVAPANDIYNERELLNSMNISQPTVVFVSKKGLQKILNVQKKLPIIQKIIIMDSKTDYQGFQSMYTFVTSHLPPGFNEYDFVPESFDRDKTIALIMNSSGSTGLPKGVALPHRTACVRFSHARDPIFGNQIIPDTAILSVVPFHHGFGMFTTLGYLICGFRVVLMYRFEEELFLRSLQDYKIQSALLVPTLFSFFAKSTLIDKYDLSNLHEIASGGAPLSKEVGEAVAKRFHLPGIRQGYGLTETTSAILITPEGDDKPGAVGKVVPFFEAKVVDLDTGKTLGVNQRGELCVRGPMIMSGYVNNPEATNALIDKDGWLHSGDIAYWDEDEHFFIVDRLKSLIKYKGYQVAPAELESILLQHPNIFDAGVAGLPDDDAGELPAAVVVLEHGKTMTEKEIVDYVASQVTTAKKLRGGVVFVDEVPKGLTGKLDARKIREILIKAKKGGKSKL
Thyrotropin receptor (Homo sapiens), sequence (P16473 whole entry, looked up): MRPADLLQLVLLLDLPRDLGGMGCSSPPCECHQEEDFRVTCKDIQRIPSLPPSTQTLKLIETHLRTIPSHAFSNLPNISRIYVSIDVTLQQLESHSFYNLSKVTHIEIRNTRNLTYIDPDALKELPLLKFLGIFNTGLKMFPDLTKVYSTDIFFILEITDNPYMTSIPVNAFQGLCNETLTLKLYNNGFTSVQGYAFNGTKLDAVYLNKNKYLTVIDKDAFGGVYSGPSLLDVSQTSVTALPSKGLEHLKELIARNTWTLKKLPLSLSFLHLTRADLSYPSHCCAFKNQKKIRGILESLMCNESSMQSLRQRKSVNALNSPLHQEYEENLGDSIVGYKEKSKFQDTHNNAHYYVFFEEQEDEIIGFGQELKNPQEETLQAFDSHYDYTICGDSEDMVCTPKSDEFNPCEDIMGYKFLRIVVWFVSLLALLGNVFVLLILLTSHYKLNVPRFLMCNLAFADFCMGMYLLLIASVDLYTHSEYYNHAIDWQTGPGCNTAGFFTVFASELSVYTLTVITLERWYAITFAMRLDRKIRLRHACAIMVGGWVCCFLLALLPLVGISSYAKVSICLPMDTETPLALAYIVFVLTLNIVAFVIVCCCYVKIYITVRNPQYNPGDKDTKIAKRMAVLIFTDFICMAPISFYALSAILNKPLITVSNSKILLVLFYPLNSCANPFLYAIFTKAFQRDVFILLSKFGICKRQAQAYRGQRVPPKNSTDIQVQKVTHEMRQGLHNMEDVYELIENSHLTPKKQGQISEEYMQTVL

Turning to `CCN[C@@H]1C[C@H](N)[C@@H](OC2OC(CN)=CCC2N)[C@H](O)[C@H]1O[C@H]1OC[C@](C)(O)[C@H](NC)[C@H]1O` (stereo not given in full), the activity change, negative = inhibition in assay [1] was -1.17% [at 0.435 µM]. Further, the figures for the viability change, negative = cytotoxic in assay [2] and in [4] were 2.22% [at 0.349 µM] and -0.298% [at 0.349 µM], respectively. Moreover, the activity change, negative = cytotoxicity in assay [3] was 0.22% [at 0.349 µM]; in assay [5], 3.33% [at 0.29 µM]; in assay [7], 1.48% [at 0.29 µM]. Besides, the activation (H2AX phosphorylation) in assay [6] is -3.19% [at 0.582 µM]. Further, the activity change, negative = cytotoxic was 4.65% [at 0.29 µM] in assay [8] and 1.76% [at 0.29 µM] in assay [10]. Further, the cytotoxicity in [9] is 3.58% [at 0.29 µM].
With `NC(=O)NC1N=C([O][Al])NC1=O` (stereo not given), the Potency entry in [1], in assay [11], in [6], in [8] and in assay [10] was “inactive” throughout. The compound was classed as inactive in assay [2], in [3], in assay [4], in [12], in assay [13] and in assay [7]. In addition, the outcome in [9] was inactive.
For the compound `CC[N+](C)(CC)CCOC(=O)C1c2ccccc2Oc2ccccc21`, the Potency result in [1], in [11], in [5], in assay [6], in assay [8] and in assay [10] was “inactive” each time. Moreover, the outcome in assay [2], in assay [3], in assay [4], in [13], in assay [7] and in assay [9] was inactive.
`CC(=O)N[C@H]1[C@H]([C@H](O)[C@H](O)CO)OC(C(=O)O)=C[C@@H]1N=C(N)N`: the Potency entry in assay [1], in assay [11], in [5], in assay [6], in [8] and in assay [10] was “inactive” throughout. Moreover, in [14], the Potency result is “inactive”. The result in assay [2], in assay [3], in assay [4], in [12], in assay [13] and in [7] was inactive. The outcome in [9] was inactive.
As for `CC[N+](CC)(CC(=O)Nc1c(C)cccc1C)Cc1ccccc1` (tested in a mixture with another compound), the Potency entry in assay [1], in [5], in [8] and in [10] was “inactive” each time. The result in assay [2], in assay [3], in [4], in assay [12], in [13] and in [7] was inactive.
As to `CCCCCCCC1CCCC1=O` (stereo not given), the Potency entry in assay [1], in assay [11], in assay [5], in assay [6], in [8] and in assay [10] was “inactive” in each case. For the same compound, the Potency result in [14] was “inactive”. Further, the result in [2], in assay [3], in [4], in assay [12], in assay [13] and in assay [7] was inactive. The outcome in [9] was inactive.
As to `CC12CCC(C(=O)C1=O)C2(C)C` (stereo not given), the Potency result in [1], in assay [5], in assay [6], in [8] and in assay [10] was “inactive” in each case. The call in [2], in assay [3], in assay [4], in assay [12], in [7] and in assay [9] was inactive.
For the compound `C[N+](C)(CCOc1ccccc1)Cc1cccs1`, the Potency entry in assay [1], in [15], in assay [11], in assay [5], in assay [16] and in assay [8] was “inactive” in each case. Moreover, the call in assay [2], in assay [3], in assay [4], in assay [12], in assay [13] and in [7] was inactive. For the same compound, in assay [9], the compound was called inactive. In assay [10], the Potency is 23.9 µM (active).
Turning to `Cc1ccc(-c2ncc(Cl)cc2-c2ccc(S(C)(=O)=O)cc2)cn1`, the Potency entry in assay [1], in [11], in assay [5], in assay [6], in assay [8] and in assay [10] was “inactive” in each case. The Potency result in assay [14] was “inactive”. Further, the compound was called inactive in assay [2], in assay [3], in [4], in [12], in assay [13] and in [7].
